PubChem BioAssay AID1986 (Sanford-Burnham Center for Chemical Genomics, 2009)
Where “and” joins values, the source holds several entries; their conditions need not be identical. Identical values can stand only once. The whole screen tested about 290,000 compounds, of which about 890 (0.31%) were called active. Cut-off read from the data, not from the text of the source: active = inhibition mostly above about 52% (no sharp cut-off); inactive = mostly below about 76%. The entries come from a sample that favours actives as a whole.

Test: inhibitors of HIV fusion peptide binding, primary screen, biochemical, uHTS, fluorescence dequenching (AID 1986)
Conditions: cell-free peptide binding, 30 min, stronger effect = higher value
[1] = measured here: repeat confirmation average inhibition, at 18.6 µM

SMILES	inhibition (at 20 µM)	inhibition [1]
Cc1ccc2c(c1)N(CCC(=O)NCCCOC(C)C)C(=O)C(C)O2 (stereo not drawn)	-1.1% (inactive)	–
COc1ccc(OC)c(CCNC(=O)c2ccc3c(c2)N(Cc2ccc(F)cc2)CCS3)c1	-0.6% (inactive)	–
O=C(CN1C(=O)/C(=C\c2ccco2)SC1=S)Nc1ccc(O)cc1C(=O)O	75.1% (active)	–
CC(CNC(=O)CCS(=O)(=O)c1cc2c(cc1Cl)NC(=O)CO2)c1ccccc1 (stereo not drawn)	-0.3% (inactive)	–
O=C(N/N=C/c1cccc([N+](=O)[O-])c1O)C(O)(c1ccccc1)c1ccccc1	11% (inactive)	–
CCOc1ccc(C(=O)NC(=S)Nc2ccccn2)cc1[N+](=O)[O-]	-0.9% (inactive)	–
COc1cc([N+](=O)[O-])ccc1NC(=O)NCc1ccccn1	-3.2% (inactive)	–
COc1cc(C(=O)NS(=O)(=O)c2ccccc2C)ccc1Cc1cn(C)c2ccc(NC(=O)OC3CCCC3)cc12	55.9% (active)	–
CN(C)/C=C(/C(=O)c1ccc(Cl)c(Cl)c1)S(C)(=O)=O	0.6% (inactive)	–
COc1cc(/C=C(\C#N)C(=O)c2c(C)[nH]c3ccccc23)cc(OC)c1OC	-1.7% (inactive)	–
CCOC(=O)c1sc(NC(=O)c2cc3n(n2)C(C(F)(F)F)CC(c2ccccc2)N3)c(C(=O)OCC)c1C (stereo not drawn)	0.6% (inactive)	–
Cc1ccccc1N=Nc1ccc(O)c2ncccc12	-1.3% (inactive)	–
CCCOc1ccc2c(CC)cc(=O)oc2c1C	-0.2% (inactive)	–
Nc1cc(=O)[nH]c(SCC(=O)N2N=C(c3ccc4ccccc4c3)CC2c2ccccc2)n1 (stereo not drawn)	-0.7% (inactive)	–
Cc1ccc(NC(=O)c2ccccc2NS(=O)(=O)c2ccc(Cl)s2)cc1	56.3% (inactive)	29%
CCCCNC(=O)Oc1cc(CCl)on1	0.1% (inactive)	–
CC(C)c1ccc2c(c1)c(SC(C)(C)C)c(CC(C)(C)C(=O)O)n2Cc1ccc(Cl)cc1	53.9% (active)	–
Cc1ccc2nc(/C(C#N)=C\c3ccc(N4CCOCC4)o3)[nH]c2c1	28% (inactive)	–
COc1ccc(-c2nn(-c3ccccc3)cc2C(=O)N/N=C/c2ccc([N+](=O)[O-])o2)cc1	55.9% (inactive)	0.9%
O=S(=O)(c1ccccc1)N1CCC(Oc2ccc(-n3cnnn3)cc2)CC1	0.5% (inactive)	–
O=C(O)Cn1cc(/C=N/NC(=O)c2cc3cc(Br)ccc3o2)c2ccccc21	29.5% (inactive)	–
CCOCCCNC(=O)c1cc2c(=O)n3cccc(C)c3nc2s1	-1.3% (inactive)	–
CCN(CC)c1ccc(C=O)c(OC)c1	-0.9% (inactive)	–
CCOc1ccc(C(C)NC(=O)c2cccnc2OCC)cc1OCC (stereo not drawn)	-0.2% (inactive)	–

SMILES	inhibition (at 20 µM)	inhibition [1]
Cc1ccc(S(=O)(=O)Nc2nc3ccccc3nc2Nc2cccc(S(=O)(=O)N3CCCC3)c2)cc1	72.4% (active)	–
Cc1ccc(-n2c3c(cc(C(=O)NC4CCSC4=O)c2=O)C(=O)CCC3)cc1 (stereo not drawn)	-1.5% (inactive)	–
CCCc1ccc2oc(C(=O)NCCN3CCCC(O)C3)c(C)c2c1 (stereo not drawn)	0.9% (inactive)	–
O=C(/C=C/c1ccc(OCCCF)cc1)NCc1ccc(Cl)c(Cl)c1	1.7% (inactive)	–
COc1cc(/C=C2\SC(=Nc3ccc(O)cc3)NC2=O)cc(OC)c1O	-2.7% (inactive)	–
CSCc1ccc(C(=O)NC2CC(C)(C)Cc3c2cnn3-c2ccc(F)cc2)o1 (stereo not drawn)	1.2% (inactive)	–
N/C(=N\NC(=O)c1ccccc1Cl)c1cc2ccccc2oc1=O	0.3% (inactive)	–
CS(=O)(=O)C1=NN2C(=N)/C(=C\c3ccc(OC(=O)c4ccco4)cc3)C(=O)N=C2S1	47.6% (inactive)	–
c1ccc(Oc2ccc(-n3cnnn3)cc2)cc1	-0.6% (inactive)	–
Cc1cc(N2CCCC2)ccc1/C=C1/C(=O)N(C)C(=S)N1C	9.5% (inactive)	–
CC12CC3CC(C)(C1)CC(C(=O)NC1=NCCS1)(C3)C2	-1.5% (inactive)	–
CC(=O)N1C(=O)/C(=C2\SC(=S)N(NS(=O)(=O)c3ccc(C)cc3)C2=O)c2ccccc21	55.6% (inactive)	-0.3%
COc1ccc(C(=O)NC2CCCCCC2)cc1OC1CCN(C(C)=O)CC1	0% (inactive)	–
Cc1nn(-c2ccc3ccccc3c2)c(=O)c2ccccc12	0% (inactive)	–
COc1ccccc1/C=C/C=C1N=C(/C=C/c2ccc(Cl)cc2)OC/1=O	56.4% (inactive)	-0.4%
COc1ccc(C(=O)NCc2nnc(SCC(=O)Nc3ccccc3F)o2)cc1	-1.8% (inactive)	–
COc1cc([N+](=O)[O-])ccc1NC(=O)N1CCCCCC1	-0.4% (inactive)	–
O=C(O)C(c1ccccc1)N1C(=O)/C(=C\c2ccc(-c3ccccc3Cl)o2)SC1=S (stereo not drawn)	94.5% (active)	110%
O=C(Cn1cnc2c(nnn2-c2ccccc2)c1=O)NCCc1ccccc1	1.1% (inactive)	–
CC1=C(C#N)C(=O)N(C2CCS(=O)(=O)C2)C(=O)/C1=C\c1ccco1 (stereo not drawn)	83.1% (active)	–
CC(C)c1ccc(NC(=O)CCNS(=O)(=O)c2ccc3[nH]c(=O)oc3c2)cc1	2.1% (inactive)	–
O=C(O)CCCCC1SCC2NC(=O)NC21 (stereo not drawn)	0.9% (inactive) and -0.7% (inactive)	–
COc1ccc(C(=O)C2CCCN(C(=O)c3csc(C(C)=O)c3)C2)c(C)c1 (stereo not drawn)	1.4% (inactive)	–
COc1ccc(N(CC(=O)N2CCc3ccccc3C2)S(C)(=O)=O)cc1	-1.6% (inactive)	–

SMILES	inhibition (at 20 µM)	inhibition [1]
CC1=Nc2nc(N3CCCCC3)c(C#N)c3c4c(nc(c23)N1)N(c1ccc(C(C)C)cc1)C(=O)C4	63.9% (active)	–
COc1ccc(N=C2NC(=O)CS2)c([N+](=O)[O-])c1	-1.1% (inactive)	–
O=C(Cn1cnc2c(nnn2Cc2ccc(F)cc2)c1=O)Nc1cccc(F)c1	3.6% (inactive)	–
CCCCN1C(=O)/C(=C/C=C2\Oc3ccccc3N2CC)SC1=S	149% (inactive)	–
Cc1ccc(S(=O)(=O)/N=C2/NC(=O)/C(=C\c3cc(Br)cc(Br)c3O)S2)cc1	94.7% (active)	132%
CC(C)Cc1nc(S(=O)(=O)c2ccc(Cl)cc2)c(N2CCOCC2)o1	1.2% (inactive)	–
Cc1cc(CSc2ccccc2)ccc1NC(=O)c1ccc(Cl)c([N+](=O)[O-])c1	1.8% (inactive)	–
CC1=CN2C(=N)/C(=C/c3ccc(C)o3)C(=O)N=C2S1	5.4% (inactive)	–
N#CC1(C#N)C(c2ccccc2)OC23CCCCCC2C1(C#N)C(=N)O3 (stereo not drawn)	10% (inactive)	–
Cc1cc[n+](-c2[nH]c(=O)sc2/C=N/N=C(\[O-])c2ccncc2)cc1C	0% (inactive)	–
C/C(CC(=O)Nc1ccc(Cl)c(C(F)(F)F)c1)=N\NC(=O)c1ccccc1O	26.3% (inactive)	–
COc1ccc(C(=O)Nc2ccnn2C2CCN(C(=O)c3cnsn3)CC2)cc1	-1.2% (inactive)	–
COc1ccccc1-c1nnc(SCC(=O)N2CCC(C)CC2)o1	-1.2% (inactive)	–
Cn1cccc1/C=C1\SC(=S)N(NC(=O)c2ccccc2Cl)C1=O	22.1% (inactive)	–
COc1ccc(NC(=O)CSc2nncc3ccccc23)cc1	-1.5% (inactive)	–
CC(=O)OCCNc1cc(N2CCN(C)CC2)c2noc3c2c1C(=O)c1ccccc1-3	-2% (inactive)	–
CC1CCCN(S(=O)(=O)c2ccc([N+](=O)[O-])cc2)C1 (stereo not drawn)	1.5% (inactive)	–
CCNC(=S)NS(=O)(=O)c1ccc(C)cc1	-1.7% (inactive)	–
COc1cccc(-c2c(C(=O)N/N=C(\C)COc3ccccc3)nnn2-c2nonc2N)c1	-1.6% (inactive)	–
O=C(O)CCCN1C(=O)/C(=C\c2ccc(-c3nc4ccccc4s3)o2)SC1=S	69.3% (active)	–
Cc1cc(C)c(C)c(S(=O)(=O)N2CCNCC2)c1C	0.3% (inactive)	–
CCCCN(C)CCNC(=O)CN1C(=O)CSc2ccc(S(=O)(=O)N3CCOCC3)cc21	1% (inactive)	–
Cc1cccc(C)c1-n1cccc1/C=C1/C(=N)N2C(=NC1=O)SN=C2S(C)(=O)=O	68.4% (active)	–
O=[N+]([O-])c1ccc(N=Nc2c(O)[nH]c3ccc(F)cc23)cc1	6.3% (inactive)	–

SMILES	inhibition (at 20 µM)	inhibition [1]
Cc1cc(C)c(/C=N/n2c(C)cc(C)c(C#N)c2=O)c(C)c1	-2.5% (inactive)	–
Cc1[nH]n(-c2ncc(-c3ccc(Cl)cc3)s2)c(=O)c1C(c1ccc(Cl)cc1)C(C#N)C#N (stereo not drawn)	48.5% (inactive)	–
Cc1cnc(CN(C)C(=O)c2ccc3oc(Cc4ccc(Cl)cc4)nc3c2)[nH]1	0.2% (inactive)	–
O=Cc1c(Sc2ccccc2)nc2ccccn2c1=O	2.6% (inactive)	–
Cc1ccc(Oc2cc([N+](=O)[O-])cc3c2C(=O)Nc2ccccc2O3)cc1	40.9% (inactive)	–
COc1ccccc1C(=O)N/C(=C/c1ccc(Br)cc1)C(=O)NCCO	7.1% (inactive)	–
CCc1ccc(CN(C(=O)COc2c(C)cccc2C)C2CCS(=O)(=O)C2)cc1 (stereo not drawn)	-0.3% (inactive)	–
O=C(O)c1cc(C(=O)O)cc(-c2ccc(/C=c3/sc4nc5ccccc5n4c3=O)o2)c1	63.3% (active)	–
Cc1cccc(NC(=O)NC2CCCc3ccccc32)c1 (stereo not drawn)	-2.1% (inactive)	–
CCN1C(=O)/C(=C\c2cn(-c3ccccc3)nc2-c2cccnc2)SC1=S	3.5% (inactive)	–
O=C(N/N=C/c1sc2ccccc2c1O)c1cccc2ccccc12	34.1% (inactive)	–
COc1cc(-c2ccc(Nc3ccccc3C(=O)O)c(OC)c2)ccc1Nc1ccccc1C(=O)O	61% (active)	–
COC(=O)c1ccc(C(=S)NCC2(N(C)C)CCCCC2)cc1	-0.5% (inactive)	–
COc1ccccc1C(=O)NNC(=O)c1cccc(C)c1	0.2% (inactive)	–
Clc1ccccc1/C=N/NC1=Nc2cccc3cccc1c23	51.2% (active)	–
Oc1c(C=Nc2cccc3cccnc23)sc2ccccc12	85.8% (active)	50.9%
COc1ccc(-c2csc(NC(=O)c3ccccc3F)n2)cc1	0.1% (inactive)	–
O=C1C(=Cc2ccco2)C(=O)c2ccccc21	33.3% (inactive)	–
NC1=Nc2cccc3cccc1c23	5.1% (inactive)	–
O=C(O)c1ccc(-c2nc3ccccc3s2)o1	1.8% (inactive)	–
N#C/C(=N\Nc1cccc([N+](=O)[O-])c1)C(=O)c1ccc(Br)cc1	63.4% (active)	–
Cn1c(CC(=O)Nc2ccc(Cl)cc2)nnc1SCC(=O)N1CCOCC1	-1% (inactive)	–
COc1cccc(OC)c1OCCCOc1ccc([N+](=O)[O-])cc1Cl	1.3% (inactive)	–
COc1cc(/C=C2/C(=O)NN(c3ccc(F)cc3)C2=O)cc(Cl)c1O	39.2% (inactive)	–
